# Screens (PubChem BioAssay)
# FLuc modulator – inhibits or activates purified firefly luciferase, miR-21 counter-screen; P08659; purified FLuc, Km substrates, luminescence inhibition; Potency, µM (series often up to 57.5 µM), most hits filed as inhibitors; actives 6.9% (n = 360,000); AID 588342; further: nearly all actives have a fitted effect of over 55% in size
# Target sequence (P08659 whole entry, looked up): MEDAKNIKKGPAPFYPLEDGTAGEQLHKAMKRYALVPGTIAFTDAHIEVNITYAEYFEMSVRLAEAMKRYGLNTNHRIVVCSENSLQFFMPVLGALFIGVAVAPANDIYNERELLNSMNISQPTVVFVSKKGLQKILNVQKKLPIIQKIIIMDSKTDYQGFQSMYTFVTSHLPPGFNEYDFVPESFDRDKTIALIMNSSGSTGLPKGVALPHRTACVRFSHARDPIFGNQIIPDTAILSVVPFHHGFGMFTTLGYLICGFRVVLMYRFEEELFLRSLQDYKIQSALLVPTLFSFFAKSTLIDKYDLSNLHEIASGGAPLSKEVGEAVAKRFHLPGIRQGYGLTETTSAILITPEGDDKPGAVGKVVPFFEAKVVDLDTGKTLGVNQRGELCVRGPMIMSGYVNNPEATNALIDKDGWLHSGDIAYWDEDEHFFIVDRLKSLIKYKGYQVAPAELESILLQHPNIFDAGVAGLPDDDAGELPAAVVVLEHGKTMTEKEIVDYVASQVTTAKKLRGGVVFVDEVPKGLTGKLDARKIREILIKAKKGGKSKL
#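 Purified P. pyralis luciferase (10nM final) with 10uM D-luciferin and 10uM ATP (Km levels) in 50mM Tris acetate pH 7.5, 10mM Mg acetate, 0.01% Tween-20, 0.05% BSA; qHTS 6-point titration, ~60 µM downward; luminescence read.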
# ELG1 genotoxic – induces genotoxicity in HEK293T cells with luciferase-tagged ELG1. HEK293T ELG1-luciferase reporter, luminescence, 16 h. Potency, µM (highest dose often 46 µM), actives largely listed as activators. actives 1.3% (n = 330,000); further: nearly all actives have a fitted effect of over 60% in size
#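 Step 1: seed 2,000 HEK293T ELG1-luciferase cells per well. Step 2: add compound or DMSO, incubate 16 hr at 37 °C. Step 3: ONE-Glo, 30 min at room temperature, read luminescence.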
# Rab9 promoter act – Rab9 promoter activation; Huh7 Rab9 promoter-luciferase reporter, luminescence, 24 h; Potency, µM (series often up to 9.22 µM), usual class: activators; actives 2.8% (n = 320,000); AID 485297; further: nearly all actives have a fitted effect of over 60% in size
#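 Using Huh7 cells stably transfected with Rab9 promoter–luciferase, compounds were incubated 24 h at 37 °C, 5% CO2; luciferase luminescence was read 10 min after reagent addition.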
# NPC1 prom act – activates the NPC1 promoter | Huh7 NPC1 promoter luciferase reporter, 24 h | AID 485313 | Potency, µM (highest dose often 9.22 µM), usual class: activators | actives 2.4% (n = 320,000); further: nearly all actives have a fitted effect of over 60% in size
#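 In 1536-well qHTS, Huh7 cells harboring an NPC1 promoter–luciferase construct received compound for 24 h; activation was quantified by luminescence following luciferase reagent addition.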
# SMN2 splice up – increases expression of the SMN2 splice variant. actives 2.8% (n = 210,000). Potency, µM (series often up to 46.1 µM), hits mostly activators. HEK293 SMN2-luciferase splicing reporter, luminescence, 30-36 h; further: nearly all actives have a fitted effect of over 55% in size
#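 HEK293 cells carry an SMN2 minigene-luciferase reporter in which exon 7 inclusion puts luciferase in frame. Cells were seeded at 2000 cells/well, attached for 10-12 hours, then exposed to compounds for 30-36 hours at 37C before ONE-Glo luminescence.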
# Hits are given with their value; . = inactive; ? = inconclusive; / = not tested or not shown. Sampled rows, rich in hits. Any-hit rate of the full collection: about 7.5%. The call rests on the fitted dose curve; in most records, active means well fitted curve in the direction sought with a large enough effect; inconclusive means small, poorly fitted or top-dose-only effect, or another doubt; inactive means no such curve, though single readings can be large; an effect the other way counts as inactive or inconclusive.
SMILES,FLuc modulator,ELG1 genotoxic,Rab9 promoter act,NPC1 prom act,SMN2 splice up
Oc1ccc2ccccc2c1C=NCc1ccccc1,11µM,.,.,.,/
O=C(NCCc1c[nH]c2ccccc12)c1c(Cl)nc2sccn12,.,.,?,?,.
N=C1C(c2nc3ccccc3[nH]2)=C(O)CN1c1ccccc1,8.5µM,21µM,?,.,.
CCN(CC)c1ccc(/C=N/OCC(=O)Nc2cccc(C)c2)cc1,12µM,.,.,.,.
CCn1c(=NC(=O)c2ccc(S(=O)(=O)N(C)C)cc2)sc2cccc(OC)c21,.,.,.,.,.
Cc1ccccc1C(=O)N/N=C/c1ccsc1C,11µM,?,5.6µM,?,16µM
COc1ccc(NC(=O)c2ccccn2)cc1OC,16.9µM,?,3.98µM,?,?
CC1=NN(c2ccc(Cl)cc2)C(=O)C1,.,.,.,.,.
COc1ccc(NC(=O)c2cc3c(-c4ccc(OC)c(OC)c4)nn(C)c3s2)cc1OC,11µM,.,.,.,.
Cc1ccc(-c2ccc(/C=C/C(=O)c3ccccc3)o2)cc1,?,.,.,.,.
Clc1ccc(CSc2cc3c(nn2)-c2ccccc2CC3)cc1,12µM,.,.,?,.
Cc1ccc(C(=O)Nc2ccc3c(c2)CCC3)o1,4.26µM,3.26µM,2.82µM,3.16µM,4.47µM
Nn1c(-c2ccccc2Cl)nnc1-c1ccccc1Cl,0.95µM,?,4µM,3.5µM,?
COc1ccc(S(=O)(=O)N2CCOCC2)cc1NC(=O)c1cc(=O)[nH]c2ccccc12,.,.,.,.,/
COc1ccc(NC(=O)NC(=O)c2ccccc2)cc1,?,?,0.708µM,1µM,/
CC(=O)c1ccc(NC(=O)Cc2cccs2)cc1,?,?,2.5µM,2.8µM,/
Cc1cccc(NC(=O)/C(C#N)=C/c2cccc([N+](=O)[O-])c2)n1,?,.,.,.,/
CCCCC(=O)Nc1cc2nn(-c3ccc(OC)cc3)nc2cc1C,?,?,.,?,?
CCCCNC(=O)NS(=O)(=O)c1ccc(C)cc1,.,.,.,.,.
CCOc1ccc(-c2nnc(-c3ccc(OC)cc3)o2)cc1,?,.,.,.,.
CCOC(=O)c1ccc(-c2ccc(/C=N/NC(=O)c3cncc(Br)c3)o2)cc1,.,?,0.708µM,1.26µM,/
O=C(CSc1ncc(-c2ccc(Cl)cc2)[nH]1)Nc1ccccc1F,?,/,/,/,.
CCOC(=O)c1sc(N)c(C(=O)Nc2ccccc2)c1C,?,.,2.8µM,.,/
COc1cc(-c2noc(-c3ccc(N4CCCCC4)c([N+](=O)[O-])c3)n2)cc(OC)c1OC,17µM,/,/,/,/
NC(=O)COC(=O)c1c2c(nc3ccccc13)CCCCC2,.,.,.,.,.
SMILES,FLuc modulator,ELG1 genotoxic,Rab9 promoter act,NPC1 prom act,SMN2 splice up
Cc1cc(C)n(C(=O)CNC(=O)Cc2ccccc2)n1,.,.,.,.,.
Cc1ccc(-c2nc3ccccc3n3nnnc23)cc1,.,?,.,.,13µM
CC(C)[C@@H](N)C(=O)N/N=C/c1ccc2ncccc2c1,?,.,.,.,/
COc1cccc2cc(-c3nc(-c4ccccc4F)no3)c(=O)oc12,0.17µM,/,/,/,/
CC(=O)Nc1ccc(Nc2ncnc3c2cnn3-c2ccccc2)cc1,.,.,?,?,.
CCC(=O)Nc1ccc(Oc2ccc3c(c2)C(=O)NC3=O)cc1,.,.,.,.,?
O=C(Nc1ncc2c(n1)-c1ccccc1CC2)c1cccs1,19µM,.,.,.,.
CCOC(=O)c1c(NC(=O)CSc2nnc(N)s2)sc(C)c1-c1ccc(C)cc1,.,.,.,.,/
C=C(C)Cc1c(C)c(C#N)c2[nH]c3ccccc3n2c1=O,.,.,.,.,/
O=C(Nc1ccc(Cl)c(NC(=O)c2cccs2)c1)c1ccco1,?,.,.,.,/
COc1ccc(Nc2ncnc3c2nc2n3CCCCC2)cc1,17µM,/,/,/,/
CCCOc1ccc(N2C(=O)C3ON(c4ccccc4)C(CCC)C3C2=O)cc1 (configuration not stated),.,.,.,.,.
CCc1sc(C(=O)Nc2ncccc2C)cc1C,?,.,.,.,/
Cc1cc(C)nc(NC(=O)CCCC(=O)O)c1,.,.,.,.,.
Cc1noc(C)c1NC(=O)N(C)C[C@H]1Oc2ccc(NC(=O)NC(C)C)cc2C(=O)N([C@H](C)CO)C[C@H]1C,/,.,/,/,/
Cc1c(C(=O)O)cnc2c([N+](=O)[O-])cnn12,.,.,.,.,.
Cc1csc(NC(=O)c2cn3ccccc3n2)n1,2.1µM,0.73µM,?,?,0.63µM
COc1cccc(CC(=O)Nc2ccc3c(c2)CCC3)c1,?,.,.,.,/
CC1(C)OC(=O)N(c2ccccn2)C1(C)O (configuration not stated),.,.,.,.,.
Clc1cc(Br)ccc1OCCN1CCOCC1,.,.,.,.,.
O=C(N/N=C/c1c[nH]c2ccccc12)c1ccc([N+](=O)[O-])cc1Cl,?,.,.,.,/
O=C(NCCOc1ccccc1F)c1ccc2c(=O)n3c(nc2c1)CCC3,6.01µM,?,2.24µM,2.82µM,/
COc1ccc2oc(C(=O)NCCN3CCOCC3)c(C)c2c1OC,15.1µM,10.3µM,2.24µM,2µM,/
Cc1ccc(NC(=O)c2cc(-n3cnnc3)ccc2Cl)c(C)c1,.,.,.,.,.
CNC[C@H]1Oc2c(NS(=O)(=O)c3ccc(OC)cc3)cccc2C(=O)N([C@H](C)CO)C[C@H]1C,/,.,/,/,/
SMILES,FLuc modulator,ELG1 genotoxic,Rab9 promoter act,NPC1 prom act,SMN2 splice up
O=C(NC1CCCC1)c1cc(-c2ccc(Cl)cc2)on1,2.69µM,4.61µM,1.78µM,1.41µM,/
COc1ccc(C(=O)N/N=C(\c2ccccc2)c2ccccn2)cc1,?,?,.,.,.
CNc1cc(C)nc(N2CCOCC2)n1,.,.,.,.,/
CC(=O)N1CCN(C(=S)Nc2ccc(SC(F)F)cc2)CC1,.,.,.,.,?
Cn1cc(Br)c(C(=O)N/N=C/c2cc3c(cc2Cl)OCO3)n1,6.01µM,?,?,2.82µM,/
CC1CCCCC1NC(=O)COC(=O)c1c2c(nc3ccccc13)/C(=C/c1ccco1)CC2 (configuration not stated),?,.,.,.,.
CCCOc1ccc(N2C(=O)CC(SCCN)C2=O)cc1 (configuration not stated),12µM,?,2.24µM,3.98µM,12.6µM
CC(=O)NC(NC(C)=O)c1ccc(N(C)C)cc1,.,.,.,.,.
